Source: PubChem BioAssay (NCATS)
Values joined by “and” are separate entries in the source; they are usually repeats but may differ in a detail not shown here. Identical values can stand only once. Results filed as inconclusive are left out. Entries that show only a call come without a potency. Where a structure was tested more than once in an assay, its records may differ in their call. Active and inactive are the calls of the source. Unless noted, calls follow the shape of the dose curve; as a rule, active = well fitted curve in the direction sought with a large enough effect; inconclusive = small, poorly fitted or top-dose-only effect, or another doubt; inactive = no such curve, though single readings can be large; an effect the other way counts as inactive or inconclusive.

Assays:
[1] = target: Atrial natriuretic peptide receptor 1 (Homo sapiens) (UniProt P16066); assay: Natriuretic polypeptide receptor (hNpr1) antagonism - Pilot screen (AID 1347049; calls by dose curve;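 also: agonist-evoked cGMP luminescence read 20 min after hNppA addition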; also: potency is read from the fitted curve at half-maximal effect)
In short: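 cGMP-sensor HEK293/hNpr1 cells, 1500/well, plated overnight at 37C. 2% GloSensor reagent, 2 h RT. Compound (23 nL pin transfer) 30 min RT, baseline luminescence pre-read. 0.1 nM hNppA, 20 min RT, post-read.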

[2] = NS1 protein of Zika virus - qHTS assay to identify small molecule inhibitors in human HEK 293 cells (AID 1347053); also: nearly all actives have a fitted effect of over 55% in size; also: potency is read from the fitted curve at half-maximal effect
In short: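 Read-out is a two-antibody TR-FRET for ZIKV NS1, normalized between uninfected cells and infected cells. Compound added 1 h before MR766 infection at MOI 0.5; human HEK 293 cells incubated 24 h, 37 C.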

[3] = target: T1, Tyrosine-protein phosphatase non-receptor type substrate 1 (Homo sapiens) + Leukocyte surface antigen CD47 (Homo sapiens) (UniProt P78324+Q08722); assay: CD47-SIRPalpha protein protein interaction - LANCE assay qHTS validation (AID 1347057; active = well fitted curve in the direction sought with a large enough effect in the signal ratio, with a control signal flat, not every such curve was filed as active; the % refers to the signal ratio; also: series mostly up to about 38 µM)
In short: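 Inhibition of soluble CD47/SIRPalpha ectodomain association by titrated compounds, measured as 665/615 nm time-resolved FRET ratio after sequential 30 min room-temperature incubations.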

[4] = target: T1, Tyrosine-protein phosphatase non-receptor type substrate 1 (Homo sapiens) + Leukocyte surface antigen CD47 (Homo sapiens); assay: CD47-SIRPalpha protein protein interaction - HTRF assay qHTS validation (AID 1347058; active = well fitted curve in the direction sought with a large enough effect in the signal ratio, not every such curve was filed as active; the % refers to the signal ratio; also: series mostly up to about 38 µM)
In short: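 Soluble extracellular domains (6His-CD47, Avi-tag-biotinylated SIRPalpha) in PBS pH 7.4 with 0.05% IGEPAL CA-630. Compounds were preincubated 30 min at RT with CD47 and anti-His-Eu, then SIRPalpha and SAV-XL665 were added. TR-FRET 665/615 ratio.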

[5] = target: T1, Tyrosine-protein phosphatase non-receptor type substrate 1 (Homo sapiens) + Leukocyte surface antigen CD47 (Homo sapiens); assay: CD47-SIRPalpha protein protein interaction - Alpha assay qHTS validation (AID 1347059);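 also: bead proximity luminescence from CD47 binding SIRPalpha after compound preincubation with SIRPalpha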
In short: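 SIRPalpha-biotin 25 nM + cpd, 30 min RT, dark; add CD47-His 12.5 nM, 30 min; add Ni-NTA/SAV beads 10 ug/mL, 30 min; AlphaScreen. Buffer PBS pH 7.4 + 0.05% IGEPAL CA-630. Non-biotinylated SIRPalpha as control inhibitor.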

[6] = target: Parathyroid hormone/parathyroid hormone-related peptide receptor (Homo sapiens) (UniProt Q03431); assay: qHTS for PTHR1 Agonists: Optimization Screen against the NCGC LOPAC library (AID 1347079);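 also: GloSensor cAMP luminescence in HEK-293 GP2 cells expressing human PTHR1 with IBMX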
In short: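 Signal increase flags agonism. GP2 cells, derived from HEK-293, express human PTHR1 and a GloSensor cAMP construct.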

[7] = qHTS for Inhibitors of the Functional Ribonucleoprotein Complex (vRNP) of Lassa (LASV) Arenavirus: LASV Primary Screen - GLuc reporter signal (AID 1347082; calls by dose curve; tested in HEK293 reporter line; also: nearly all actives have a fitted effect of over 60% in size; also: potency is read from the fitted curve at half-maximal effect)
[8] = qHTS for Inhibitors of the Functional Ribonucleoprotein Complex (vRNP) of Lassa (LASV) Arenavirus: Viability assay - alamar blue signal for LASV Primary Screen (AID 1347083; calls by dose curve; tested in HEK293 reporter line; also: nearly all actives have a fitted effect of over 80% in size; also: potency is read from the fitted curve at half-maximal effect)
[9] = target: Nucleoprotein (Lymphocytic choriomeningitis virus (strain Armstrong)) (UniProt P09992); assay: qHTS for Inhibitors of the Functional Ribonucleoprotein Complex (vRNP) of Lymphocytic Choriomeningitis Arenaviruses (LCMV): LCMV Primary Screen - GLuc reporter signal (AID 1347086; calls by dose curve; also: series mostly up to about 57 µM; nearly all actives have a fitted effect of over 70% in size)
[10] = qHTS of pediatric cancer cell lines to identify multiple opportunities for drug repurposing: Primary screen for TC32 cells (AID 1347089); also: nearly all actives have a fitted effect of over 60% in size; also: potency is read from the fitted curve at half-maximal effect
In short: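 qHTS, TC32, 48 h drug treatment, CellTiter-Glo luminescence as a proxy for metabolically active cells; primary top concentration 46 µM (MIPE 11-pt, NPC 8-pt); confirmatory 11-pt.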

[11] = qHTS of pediatric cancer cell lines to identify multiple opportunities for drug repurposing: Primary screen for DAOY cells (AID 1347090); also: nearly all actives have a fitted effect of over 55% in size; also: potency is read from the fitted curve at half-maximal effect
In short: (§1)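 Viability measured as metabolically active cells via CellTiter-Glo luminescence following 48 hours of compound exposure, 11-point dilutions in confirmatory testing. 500-1,000 cells/well plated 5 hours before dosing; controls were DMSO and 2.3 µM bortezomib.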

[12] = qHTS of pediatric cancer cell lines to identify multiple opportunities for drug repurposing: Primary screen for SJ-GBM2 cells (AID 1347091); also: potency is read from the fitted curve at half-maximal effect
In short: as §1

[13] = qHTS of pediatric cancer cell lines to identify multiple opportunities for drug repurposing: Primary screen for A673 cells (AID 1347092); also: nearly all actives have a fitted effect of over 45% in size; also: potency is read from the fitted curve at half-maximal effect
In short: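 Luminescence from CellTiter-Glo, taken after 15 min at room temperature, served as the proxy for metabolically active cells following 48 h treatment. Both potency and efficacy were taken from curves fitted to the titration data.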

[14] = qHTS of pediatric cancer cell lines to identify multiple opportunities for drug repurposing: Primary screen for SK-N-MC cells (AID 1347093); also: potency is read from the fitted curve at half-maximal effect
In short: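 Metabolically active cells were quantified by ATP-dependent luminescence (CellTiter-Glo, 15 min at room temperature) following 48 h treatment. Cells had been plated at 500-1,000 per well and settled for 5 h beforehand.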

[15] = qHTS of pediatric cancer cell lines to identify multiple opportunities for drug repurposing: Primary screen for NB-EBc1 cells (AID 1347095); also: potency is read from the fitted curve at half-maximal effect
In short: (§2)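 Following a 5-hour attachment period, cells at 500-1,000/well received compounds and were cultured for 48 hours. CellTiter-Glo was added and luminescence read to estimate viable, metabolically active cells.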

[16] = qHTS for Inhibitors of the Functional Ribonucleoprotein Complex (vRNP) of Lymphocytic Choriomeningitis Arenaviruses (LCMV): Viability assay - alamar blue signal for LCMV Primary Screen (AID 1347085; calls by dose curve; tested in HEK293 reporter line; also: nearly all actives have a fitted effect of over 80% in size; also: potency is read from the fitted curve at half-maximal effect)
[17] = qHTS of pediatric cancer cell lines to identify multiple opportunities for drug repurposing: Primary screen for BT-37 cells (AID 1347094); also: potency is read from the fitted curve at half-maximal effect
In short: as §2

[18] = qHTS of pediatric cancer cell lines to identify multiple opportunities for drug repurposing: Primary screen for U-2 OS cells (AID 1347096); also: nearly all actives have a fitted effect of over 50% in size
In short: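 Viability after 48 h compound treatment at 37C, 500-1,000 cells/well, read as ATP luminescence with CellTiter-Glo. Primary screens used 11-point (MIPE, 0.78 nM-46 µM) or 8-point (NPC, 0.59 nM-46 µM) final concentrations; follow-up screens used 11-point dilutions.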

[19] = qHTS of pediatric cancer cell lines to identify multiple opportunities for drug repurposing: Primary screen for SK-N-SH cells (AID 1347098); also: nearly all actives have a fitted effect of over 65% in size; also: potency is read from the fitted curve at half-maximal effect
In short: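 Cells (500-1,000/well) rested 5 h, then received compounds for 48 h; metabolically active cells were measured by CellTiter-Glo luminescence. Final concentrations spanned up to 46 µM (MIPE, 11-point) or 0.59 nM-46 µM (NPC, 8-point) in primary screens, 11-point in follow-ups.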

[20] = qHTS of pediatric cancer cell lines to identify multiple opportunities for drug repurposing: Primary screen for Saos-2 cells (AID 1347097); also: nearly all actives have a fitted effect of over 40% in size
In short: as §2

Chain of Nucleoprotein (Lymphocytic choriomeningitis virus (strain Armstrong)) (P09992 whole entry, looked up): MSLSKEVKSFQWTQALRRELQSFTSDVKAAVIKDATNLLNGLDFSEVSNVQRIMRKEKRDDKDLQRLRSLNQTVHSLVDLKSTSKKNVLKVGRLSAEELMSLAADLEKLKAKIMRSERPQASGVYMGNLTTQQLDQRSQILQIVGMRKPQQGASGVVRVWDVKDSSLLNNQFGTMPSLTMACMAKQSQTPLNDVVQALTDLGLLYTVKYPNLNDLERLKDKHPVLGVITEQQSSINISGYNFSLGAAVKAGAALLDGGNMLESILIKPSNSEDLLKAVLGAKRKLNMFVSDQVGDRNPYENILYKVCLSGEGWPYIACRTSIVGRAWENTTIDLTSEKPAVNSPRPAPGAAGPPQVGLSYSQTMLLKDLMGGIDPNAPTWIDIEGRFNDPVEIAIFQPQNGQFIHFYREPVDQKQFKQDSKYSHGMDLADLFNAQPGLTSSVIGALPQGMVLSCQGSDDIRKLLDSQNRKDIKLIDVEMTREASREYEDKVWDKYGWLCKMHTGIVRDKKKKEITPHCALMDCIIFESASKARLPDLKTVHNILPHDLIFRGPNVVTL
Chain of Atrial natriuretic peptide receptor 1 (Homo sapiens) (P16066 whole entry, looked up): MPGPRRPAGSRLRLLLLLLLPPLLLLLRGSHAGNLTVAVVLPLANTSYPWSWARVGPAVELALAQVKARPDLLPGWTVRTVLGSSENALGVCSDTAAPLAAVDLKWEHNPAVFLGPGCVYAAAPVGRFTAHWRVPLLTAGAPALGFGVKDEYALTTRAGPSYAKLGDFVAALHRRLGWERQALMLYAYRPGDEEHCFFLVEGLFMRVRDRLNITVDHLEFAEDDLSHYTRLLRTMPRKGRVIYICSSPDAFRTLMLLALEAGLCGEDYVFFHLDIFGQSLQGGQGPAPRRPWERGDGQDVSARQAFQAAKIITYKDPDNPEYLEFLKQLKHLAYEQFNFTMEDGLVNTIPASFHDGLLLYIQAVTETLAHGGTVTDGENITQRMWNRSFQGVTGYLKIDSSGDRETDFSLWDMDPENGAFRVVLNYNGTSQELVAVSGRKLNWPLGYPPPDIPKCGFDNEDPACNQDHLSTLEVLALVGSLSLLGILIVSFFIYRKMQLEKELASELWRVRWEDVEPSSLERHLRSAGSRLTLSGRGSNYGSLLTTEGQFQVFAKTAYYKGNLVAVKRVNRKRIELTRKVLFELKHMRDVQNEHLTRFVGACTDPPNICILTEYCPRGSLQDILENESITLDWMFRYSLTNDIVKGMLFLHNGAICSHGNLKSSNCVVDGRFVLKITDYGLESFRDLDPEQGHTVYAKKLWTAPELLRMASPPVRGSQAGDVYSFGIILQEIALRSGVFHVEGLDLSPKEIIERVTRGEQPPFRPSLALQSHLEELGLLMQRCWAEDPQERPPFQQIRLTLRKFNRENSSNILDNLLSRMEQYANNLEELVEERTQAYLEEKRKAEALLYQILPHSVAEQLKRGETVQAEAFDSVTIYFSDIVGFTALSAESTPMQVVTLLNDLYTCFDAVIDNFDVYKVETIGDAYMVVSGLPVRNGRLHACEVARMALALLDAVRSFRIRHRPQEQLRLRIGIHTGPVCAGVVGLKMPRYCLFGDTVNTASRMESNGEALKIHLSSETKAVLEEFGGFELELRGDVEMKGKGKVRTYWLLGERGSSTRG
T1 sequence (P78324 whole entry, looked up, the tested form may be a part): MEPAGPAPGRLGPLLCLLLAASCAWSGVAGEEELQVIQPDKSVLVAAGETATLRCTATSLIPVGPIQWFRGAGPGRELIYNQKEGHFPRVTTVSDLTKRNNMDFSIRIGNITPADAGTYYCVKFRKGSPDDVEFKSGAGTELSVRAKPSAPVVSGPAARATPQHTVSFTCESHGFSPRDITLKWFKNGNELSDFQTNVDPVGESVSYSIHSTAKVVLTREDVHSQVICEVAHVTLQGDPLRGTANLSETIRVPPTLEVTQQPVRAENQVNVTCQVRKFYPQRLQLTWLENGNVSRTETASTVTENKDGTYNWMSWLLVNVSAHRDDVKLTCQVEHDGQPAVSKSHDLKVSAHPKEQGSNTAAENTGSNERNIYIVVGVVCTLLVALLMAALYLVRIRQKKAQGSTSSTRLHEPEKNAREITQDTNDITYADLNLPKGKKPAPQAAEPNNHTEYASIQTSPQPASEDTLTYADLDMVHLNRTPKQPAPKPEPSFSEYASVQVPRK
T1 sequence (Q08722 whole entry, looked up, the tested form may be a part): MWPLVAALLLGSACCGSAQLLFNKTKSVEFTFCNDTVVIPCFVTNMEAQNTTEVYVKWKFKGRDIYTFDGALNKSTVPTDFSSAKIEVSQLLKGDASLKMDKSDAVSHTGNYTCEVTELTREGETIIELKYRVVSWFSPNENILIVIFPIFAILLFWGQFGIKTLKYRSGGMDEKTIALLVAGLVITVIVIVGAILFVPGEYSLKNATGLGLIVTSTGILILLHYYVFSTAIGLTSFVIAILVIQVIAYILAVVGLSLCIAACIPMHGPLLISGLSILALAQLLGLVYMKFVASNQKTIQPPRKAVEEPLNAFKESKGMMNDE
Chain of Parathyroid hormone/parathyroid hormone-related peptide receptor (Homo sapiens) (Q03431 whole entry, looked up): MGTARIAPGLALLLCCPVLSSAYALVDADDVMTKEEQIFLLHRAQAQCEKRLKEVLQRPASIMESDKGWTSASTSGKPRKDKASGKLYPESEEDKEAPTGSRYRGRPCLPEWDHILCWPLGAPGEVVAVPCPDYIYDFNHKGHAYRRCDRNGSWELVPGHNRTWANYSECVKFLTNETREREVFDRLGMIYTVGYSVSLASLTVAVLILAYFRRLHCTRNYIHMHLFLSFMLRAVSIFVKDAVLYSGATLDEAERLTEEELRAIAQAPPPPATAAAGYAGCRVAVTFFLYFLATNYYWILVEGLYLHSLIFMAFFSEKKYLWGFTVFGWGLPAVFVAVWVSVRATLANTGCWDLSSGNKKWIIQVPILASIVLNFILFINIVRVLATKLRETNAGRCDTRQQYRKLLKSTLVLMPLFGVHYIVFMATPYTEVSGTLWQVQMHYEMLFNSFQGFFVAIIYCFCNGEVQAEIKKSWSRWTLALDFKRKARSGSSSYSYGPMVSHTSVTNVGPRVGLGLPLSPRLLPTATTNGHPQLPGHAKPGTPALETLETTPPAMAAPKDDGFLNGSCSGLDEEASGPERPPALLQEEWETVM

COC[C@H]1OC(=O)c2coc3c2[C@@]1(C)C1=C(C3=O)C2CCC(=O)[C@@]2(C)C[C@H]1OC(C)=O (stereo partly drawn)
Potency [1]: inactive | Potency [2]: inactive | outcome [3]: inactive | outcome [4]: inactive | outcome [5]: inactive | outcome [6]: inactive | Potency [7]: inactive | Potency [8]: inactive | Potency [9]: inactive | Potency [10]: inactive | Potency [11]: 18.7 µM (active) | Potency [12]: 264 nM (active) | Potency [13]: 4.69 µM (active) | Potency [14]: 1.05 µM (active) | Potency [15]: 833 nM (active)

C=C(C)[C@H]1Cc2c(ccc3c2O[C@@H]2COc4cc(OC)c(OC)cc4[C@@H]2C3=O)O1
Potency [1]: 135 nM (active) | Potency [2]: inactive | outcome [3]: inactive | outcome [4]: inactive | outcome [6]: inactive | Potency [7]: 1090 nM (active) | Potency [8]: 2.17 µM (active) and 708 nM (active) | Potency [16]: 3.85 µM (active) | Potency [10]: 1.67 µM (active) and 4.66 µM (active) | Potency [11]: 168 nM (active) and 296 nM (active) | Potency [12]: 422 nM (active) | Potency [13]: 106 nM (active) and 743 nM (active) | Potency [14]: 299 nM (active) and 590 nM (active) | Potency [17]: 777 nM (active) and 2.17 µM (active) | Potency [15]: 3.35 µM (active) and 2.64 µM (active)

Nc1ccncc1
Potency [1]: inactive | Potency [2]: inactive | outcome [3]: inactive | outcome [4]: inactive | outcome [5]: inactive | outcome [6]: inactive | Potency [7]: inactive | Potency [8]: inactive | Potency [16]: inactive | Potency [9]: inactive | Potency [10]: inactive | Potency [11]: inactive | Potency [12]: inactive | Potency [13]: inactive | Potency [14]: inactive | Potency [17]: inactive | Potency [15]: inactive | Potency [18]: inactive | Potency [19]: inactive

N[C@@H](Cc1ccc(N(CCCl)CCCl)cc1)C(=O)O
Potency [2]: 8.33 µM (active) | Potency [7]: inactive | Potency [8]: inactive | Potency [16]: inactive | Potency [9]: inactive | Potency [10]: 20.8 µM (active) | Potency [11]: 16.8 µM (active) and 18.7 µM (active) | Potency [12]: 2640 nM (active) | Potency [13]: 6.68 µM (active) and 5.9 µM (active) | Potency [14]: 2.99 µM (active) and 2.35 µM (active) | Potency [17]: 15.5 µM (active) and 15.3 µM (active) | Potency [15]: 3.76 µM (active) and 235 nM (active) | Potency [18]: inactive

CC(C)=CCOc1c2occc2cc2ccc(=O)oc12
Potency [1]: inactive | Potency [2]: inactive | outcome [3]: inactive | outcome [5]: inactive | outcome [6]: inactive | Potency [7]: inactive | Potency [8]: inactive | Potency [16]: inactive | Potency [9]: inactive | Potency [10]: inactive | Potency [11]: inactive | Potency [12]: inactive | Potency [13]: inactive | Potency [14]: inactive | Potency [17]: inactive | Potency [15]: inactive | Potency [18]: inactive | Potency [19]: inactive

NCC1(CC(=O)O)CCCCC1
Potency [1]: inactive | Potency [2]: inactive | outcome [3]: inactive | outcome [4]: inactive | outcome [5]: inactive | outcome [6]: inactive | Potency [7]: inactive | Potency [8]: inactive | Potency [16]: inactive | Potency [9]: inactive | Potency [10]: inactive | Potency [11]: inactive | Potency [12]: inactive | Potency [13]: inactive | Potency [14]: inactive | Potency [17]: inactive | Potency [15]: inactive | Potency [18]: inactive | Potency [20]: inactive | Potency [19]: inactive

Cc1cccc(C)c1NC1=NCCCS1
Potency [2]: inactive | outcome [3]: inactive | outcome [4]: inactive | outcome [5]: inactive | outcome [6]: inactive | Potency [7]: inactive | Potency [8]: inactive | Potency [16]: inactive | Potency [9]: inactive | Potency [10]: inactive | Potency [11]: inactive | Potency [12]: inactive | Potency [13]: inactive | Potency [14]: inactive | Potency [17]: inactive | Potency [15]: inactive | Potency [18]: inactive | Potency [19]: inactive

C[C@@H]1O[C@@H](O[C@H]2C[C@@H](O)[C@]3(CO)[C@H]4[C@H](O)C[C@]5(C)[C@@H](C6=CC(=O)OC6)CC[C@]5(O)[C@@H]4CC[C@]3(O)C2)[C@H](O)[C@H](O)[C@H]1O
Potency [1]: inactive | Potency [2]: 13.2 nM (active) and inactive | outcome [3]: inactive | outcome [4]: inactive | outcome [5]: inactive | outcome [6]: inactive | Potency [8]: 109 nM (active) and 44.7 nM (active) | Potency [16]: 122 nM (active) and 89.1 nM (active) | Potency [10]: 131 nM (active) and 93.8 nM (active) | Potency [11]: 29.6 nM (active) and 53.1 nM (active) | Potency [12]: 18.7 nM (active) and 75 nM (active) | Potency [13]: 46.9 nM (active) and 66.8 nM (active) | Potency [14]: 16.6 nM (active) and 23.7 nM (active) | Potency [17]: 15.3 nM (active) and 49 nM (active) | Potency [15]: 74.3 nM (active) and 266 nM (active) | Potency [19]: 152 nM (active) and 344 nM (active)

CC[C@@H](CO)NC(=O)[C@@H]1C=C2c3cccc4[nH]cc(c34)C[C@H]2N(C)C1
Potency [1]: inactive | Potency [2]: inactive | outcome [6]: inactive | Potency [7]: inactive | Potency [8]: inactive | Potency [16]: inactive | Potency [9]: inactive | Potency [10]: inactive | Potency [11]: inactive | Potency [12]: inactive | Potency [13]: inactive | Potency [14]: inactive | Potency [17]: inactive | Potency [15]: inactive | Potency [18]: inactive | Potency [20]: inactive | Potency [19]: inactive

Cc1ncc(CNC(=O)N(CCCl)N=O)c(N)n1
Potency [1]: inactive | Potency [2]: inactive | outcome [3]: inactive | outcome [4]: inactive | outcome [5]: inactive | outcome [6]: inactive | Potency [7]: inactive | Potency [8]: inactive | Potency [16]: inactive | Potency [9]: inactive | Potency [11]: inactive | Potency [12]: inactive | Potency [17]: inactive | Potency [15]: inactive | Potency [18]: inactive | Potency [20]: inactive | Potency [19]: inactive

CN1C[C@H](CNC(=O)OCc2ccccc2)C[C@@H]2c3cccc4c3c(cn4C)C[C@H]21
Potency [1]: inactive | Potency [2]: inactive | outcome [3]: inactive | outcome [6]: inactive | Potency [7]: inactive | Potency [8]: inactive | Potency [16]: inactive | Potency [9]: inactive | Potency [10]: inactive | Potency [11]: inactive | Potency [15]: inactive | Potency [18]: inactive | Potency [19]: 27.3 µM (active)

C[C@]12CCC(=O)C(O)=C1CC[C@@H]1[C@@H]2CC[C@]2(C)C(=O)CC[C@@H]12
Potency [1]: inactive | Potency [2]: inactive | outcome [6]: inactive | Potency [7]: inactive | Potency [8]: inactive | Potency [16]: inactive | Potency [9]: inactive | Potency [10]: inactive | Potency [11]: inactive | Potency [12]: inactive | Potency [13]: inactive | Potency [14]: inactive | Potency [17]: inactive | Potency [15]: inactive | Potency [18]: inactive | Potency [20]: inactive | Potency [19]: inactive
